# Source: the supplement of paper PMC8728848
# Many of the other results were omitted from the sample, so the strongest signals are more common in it than they were.
# B1: Strep tagII-anxA1 (Homo sapiens), P04083 (protein)
# chain: MAMVSEFLKQAWFIENEEQEYVQTVKSSKGGPGSAVSPYPTFNPSSDVAALHKAIMVKGVDEATIIDILTKRNNAQRQQIKAAYLQETGKPLDETLKKALTGHLEEVVLALLKTPAQFDADELRAAMKGLGTDEDTLIEILASRTNKEIRDINRVYREELKRDLAKDITSDTSGDFRNALLSLAKGDRSEDFGVNEDLADSDARALYEAGERRKGTDVNVFNTILTTRSYPQLRRVFQKYTKYSKHDMNKVLDLELKGDIEKCLTAIVKCATSKPAFFAEKLHQAMKGVGTRHKALIRIMVSRSEIDMNDIKAFYQKMYGISLCQAILDETKGDYEKILVALCGGN
# Experiments:
# Assay in all cases: glycan array binding signal (z-score within array); higher = stronger binding
# Details in all cases: glycan notation: IUPAC condensed, linker removed
# [1] = molecular target: Fuc(a1-2)Gal(b1-3)GlcNAc(b1-2)Man(a1-3)[Fuc(a1-2)Gal(b1-3)GlcNAc(b1-2)Man(a1-6)]Man(b1-4)GlcNAc(b1-4)[Fuc(a1-6)]GlcNAc
# Outline: (§1)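 Glycan array data came from 3228 arrays in the Consortium for Functional Glycomics database, and only arrays with an available protein sequence were kept. Glycan names were put into IUPAC-condensed notation, and columns mapping to the same glycan were averaged. The binding signal is a within-array Z-score, averaged across arrays of one protein sequence run at different concentrations or buffers and across linkers. A negative Z-score can be read as non-binding.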
# [2] = molecular target: Fuc(a1-2)Gal(b1-3)[Fuc(a1-4)]GlcNAc
# Outline: as §1
# [3] = molecular target: Fuc(a1-2)Gal(b1-3)[Fuc(a1-4)]GlcNAc(b1-2)Man(a1-3)[Fuc(a1-2)Gal(b1-3)[Fuc(a1-4)]GlcNAc(b1-2)Man(a1-6)]Man(b1-4)GlcNAc(b1-4)GlcNAc
# Outline: as §1
# [4] = molecular target: Fuc(a1-2)Gal(b1-3)[Fuc(a1-4)]GlcNAc(b1-2)Man(a1-6)[Fuc(a1-2)Gal(b1-3)[Fuc(a1-4)]GlcNAc(b1-2)Man(a1-3)]Man(b1-4)GlcNAc(b1-4)[Fuc(a1-6)]GlcNAc
# Outline: as §1
# [5] = molecular target: Fuc(a1-2)Gal(b1-4)[Fuc(a1-3)]GlcNAc(b1-2)Man(a1-6)[Fuc(a1-2)Gal(b1-4)[Fuc(a1-3)]GlcNAc(b1-2)Man(a1-3)]Man(b1-4)GlcNAc(b1-4)[Fuc(a1-6)]GlcNAc
# Outline: as §1
# [6] = molecular target: Fuc(a1-2)Gal(b1-4)[Fuc(a1-3)]GlcNAc(b1-3)Gal(b1-4)[Fuc(a1-3)]GlcNAc(b1-3)Gal(b1-4)[Fuc(a1-3)]GlcNAc
# Outline: as §1
# [7] = molecular target: Fuc(a1-2)Gal(b1-4)[Fuc(a1-3)]GlcNAc(b1-3)GalNAc
# Outline: as §1
# Fuc(a1-2)[Gal(a1-3)]Gal = molecular target: Fuc(a1-2)[Gal(a1-3)]Gal
# Outline: as §1
# [8] = molecular target: Fuc(a1-2)[Gal(a1-3)]Gal(b1-4)GlcNAc(b1-2)Man(a1-3)[Fuc(a1-2)[Gal(a1-3)]Gal(b1-4)GlcNAc(b1-2)Man(a1-6)]Man(b1-4)GlcNAc(b1-4)GlcNAc
# Outline: as §1
# [9] = molecular target: Fuc(a1-2)[GalNAc(a1-4)]Gal(b1-4)GlcNAc
# Outline: as §1
# [10] = molecular target: Fuc(a1-3)[Gal(b1-4)]GlcNAc(b1-2)Man(a1-3)[Fuc(a1-3)[Gal(b1-4)]GlcNAc(b1-2)Man(a1-6)]Man(b1-4)GlcNAc(b1-4)[Fuc(a1-6)]GlcNAc
# Outline: as §1
# [11] = molecular target: Fuc(a1-3)[Gal(b1-4)]GlcNAc(b1-3)GalNAc
# Outline: as §1
# [12] = molecular target: Fuc(a1-3)[Gal3S(b1-4)]GlcNAc
# Outline: as §1
# [13] = molecular target: Gal(a1-3)Gal(b1-4)[Fuc(a1-3)]GlcNAc(b1-2)Man(a1-3)[Gal(a1-3)Gal(b1-4)[Fuc(a1-3)]GlcNAc(b1-2)Man(a1-6)]Man(b1-4)GlcNAc(b1-4)GlcNAc
# Outline: as §1
# Gal(b1-2)Gal = molecular target: Gal(b1-2)Gal
# Outline: as §1
# [14] = molecular target: Gal(b1-3)GalNAc(b1-3)Gal(a1-4)Gal(b1-4)Glc
# Outline: as §1
# [15] = molecular target: Gal(b1-3)[Fuc(a1-4)]GlcNAc(b1-3)Gal(b1-3)[Fuc(a1-4)]GlcNAc
# Outline: as §1
# [16] = molecular target: Gal(b1-4)GlcNAc(b1-2)Man(a1-3)[Gal(b1-4)GlcNAc(b1-2)Man(a1-6)]Man(b1-4)GlcNAc(b1-4)GlcNAc
# Outline: as §1
# [17] = molecular target: Gal(b1-4)GlcNAc(b1-2)Man(a1-3)[GlcNAc(b1-2)Man(a1-6)]Man(b1-4)GlcNAc(b1-4)GlcNAc
# Outline: as §1
# [18] = molecular target: Gal(b1-4)GlcNAc(b1-2)Man(a1-3)[Man(a1-6)]Man(b1-4)GlcNAc(b1-4)GlcNAc
# Outline: as §1
# Gal3S6S(b1-4)GlcNAc = molecular target: Gal3S6S(b1-4)GlcNAc
# Outline: as §1
# Gal6P(b1-4)GlcNAc = molecular target: Gal6P(b1-4)GlcNAc
# Outline: as §1
# GalNAc(a1-3)Gal = molecular target: GalNAc(a1-3)Gal
# Outline: as §1
# GalNAc(b1-3)Gal = molecular target: GalNAc(b1-3)Gal
# Outline: as §1
# GalNAc(b1-4)Gal(b1-4)Glc = molecular target: GalNAc(b1-4)Gal(b1-4)Glc
# Outline: as §1
# [19] = molecular target: Glc(a1-4)Glc(a1-4)Glc(a1-4)Glc
# Outline: as §1
# [20] = molecular target: GlcNAc(a1-4)Gal(b1-4)GalNAc
# Outline: as §1
# GlcNAc(b1-3)Gal = molecular target: GlcNAc(b1-3)Gal
# Outline: as §1
# [21] = molecular target: GlcNAc(b1-3)[GlcNAc(b1-4)][GlcNAc(b1-6)]GlcNAc
# Outline: as §1
# Kdn(a2-6)Gal(b1-4)GlcNAc = molecular target: Kdn(a2-6)Gal(b1-4)GlcNAc
# Outline: as §1
# Man(a1-2)Man(a1-3)Man = molecular target: Man(a1-2)Man(a1-3)Man
# Outline: as §1
# [22] = molecular target: Neu5Ac(a2-3)Gal(b1-3)GalNAc(b1-4)[Neu5Ac(a2-3)]Gal(b1-4)Glc
# Outline: as §1
# [23] = molecular target: Neu5Ac(a2-3)Gal(b1-3)[Fuc(a1-4)]GlcNAc
# Outline: as §1
# [24] = molecular target: Neu5Ac(a2-3)Gal(b1-3)[Neu5Ac(a2-3)Gal(b1-4)]GlcNAc
# Outline: as §1
# [25] = molecular target: Neu5Ac(a2-3)Gal(b1-4)GlcNAc
# Outline: as §1
# [26] = molecular target: Neu5Ac(a2-3)Gal(b1-4)GlcNAc(b1-2)Man(a1-3)[GlcNAc(b1-2)Man(b1-4)GlcNAc(b1-2)Man(a1-6)]Man(b1-4)GlcNAc(b1-4)GlcNAc
# Outline: as §1
# [27] = molecular target: Neu5Ac(a2-3)Gal(b1-4)[Fuc(a1-3)]GlcNAc6S
# Outline: as §1
# [28] = molecular target: Neu5Ac(a2-3)Gal6S(b1-4)GlcNAc
# Outline: as §1
# [29] = molecular target: Neu5Ac(a2-3)[GalNAc(b1-4)]Gal(b1-4)GlcNAc(b1-3)GalNAc
# Outline: as §1
# Neu5Ac(a2-6)Gal(b1-4)Glc = molecular target: Neu5Ac(a2-6)Gal(b1-4)Glc
# Outline: as §1
# [30] = molecular target: Neu5Ac(a2-6)Gal(b1-4)GlcNAc(b1-2)Man(a1-3)[GlcNAc(b1-2)Man(a1-6)]Man(b1-4)GlcNAc(b1-4)GlcNAc
# Outline: as §1
# [31] = molecular target: Neu5Ac(a2-6)Gal(b1-4)GlcNAc(b1-3)Gal(b1-4)GlcNAc(b1-3)Gal(b1-4)GlcNAc
# Outline: as §1
# [32] = molecular target: Neu5Ac(a2-6)GlcNAc(b1-4)GlcNAc
# Outline: as §1
# [33] = molecular target: Neu5Ac(a2-8)Neu5Ac(a2-8)Neu5Ac
# Outline: as §1
# Neu5Ac(b2-6)GalNAc = molecular target: Neu5Ac(b2-6)GalNAc
# Outline: as §1
# [34] = molecular target: Neu5Gc(b2-6)Gal(b1-4)GlcNAc
# Outline: as §1
binder,measurement,setting,value
B1,glycan array binding signal (z-score),[1],0.314
same,glycan array binding signal (z-score),[2],5.05
same,glycan array binding signal (z-score),[3],10.7
same,glycan array binding signal (z-score),[4],3.12
same,glycan array binding signal (z-score),[5],3.12
same,glycan array binding signal (z-score),[6],0.054
same,glycan array binding signal (z-score),[7],-0.317
same,glycan array binding signal (z-score),Fuc(a1-2)[Gal(a1-3)]Gal,-0.612
same,glycan array binding signal (z-score),[8],1.69
same,glycan array binding signal (z-score),[9],-0.304
same,glycan array binding signal (z-score),[10],2.81
same,glycan array binding signal (z-score),[11],-0.209
same,glycan array binding signal (z-score),[12],0.479
same,glycan array binding signal (z-score),[13],3.62
same,glycan array binding signal (z-score),Gal(b1-2)Gal,-0.402
same,glycan array binding signal (z-score),[14],-0.44
same,glycan array binding signal (z-score),[15],-0.366
same,glycan array binding signal (z-score),[16],-0.682
same,glycan array binding signal (z-score),[17],-0.567
same,glycan array binding signal (z-score),[18],1.08
same,glycan array binding signal (z-score),Gal3S6S(b1-4)GlcNAc,0.386
same,glycan array binding signal (z-score),Gal6P(b1-4)GlcNAc,-0.017
same,glycan array binding signal (z-score),GalNAc(a1-3)Gal,0.67
same,glycan array binding signal (z-score),GalNAc(b1-3)Gal,-0.664
same,glycan array binding signal (z-score),GalNAc(b1-4)Gal(b1-4)Glc,1.79
same,glycan array binding signal (z-score),[19],3.56
same,glycan array binding signal (z-score),[20],2.68
same,glycan array binding signal (z-score),GlcNAc(b1-3)Gal,-0.607
same,glycan array binding signal (z-score),[21],2.8
same,glycan array binding signal (z-score),Kdn(a2-6)Gal(b1-4)GlcNAc,-0.606
same,glycan array binding signal (z-score),Man(a1-2)Man(a1-3)Man,-0.123
same,glycan array binding signal (z-score),[22],-0.502
same,glycan array binding signal (z-score),[23],-0.529
same,glycan array binding signal (z-score),[24],-0.763
same,glycan array binding signal (z-score),[25],-0.209
same,glycan array binding signal (z-score),[26],-0.74
same,glycan array binding signal (z-score),[27],-0.736
same,glycan array binding signal (z-score),[28],-0.312
same,glycan array binding signal (z-score),[29],-0.294
same,glycan array binding signal (z-score),Neu5Ac(a2-6)Gal(b1-4)Glc,0.446
same,glycan array binding signal (z-score),[30],-0.496
same,glycan array binding signal (z-score),[31],0.122
same,glycan array binding signal (z-score),[32],-0.032
same,glycan array binding signal (z-score),[33],-0.49
same,glycan array binding signal (z-score),Neu5Ac(b2-6)GalNAc,-0.503
same,glycan array binding signal (z-score),[34],-0.654
